Bioassay records from PubChem BioAssay.
RGS12 GoLoco inh – qHTS Assay for Inhibitors of RGS12 GoLoco Motif Activity (Red Fluorophore); 0.44% of 230,000 active; Gai1:RGS12 GoLoco peptide FP, rhodamine, 10 min; Potency, µM (top dose mostly 61.6 µM), inactives show at the top dose activity, negative = inhibition, most hits filed as inhibitors; active = well fitted inhibition curve with a large enough effect, not every such curve was filed as active; inactive = no such curve, though single readings can be large or run the other way; also: nearly all actives have a fitted effect of over 30% in size
Tau FP inhib – qHTS for Inhibitors of Tau Fibril Formation, Fluorescence Polarization | Microtubule-associated protein tau (Homo sapiens), P10636 | K18 P301L tau heparin fibrillization, Alexa594 FP, 6 h | Potency, µM (highest dose often 57.7 µM), for inactives: at the top dose activity, negative = inhibition, usual class: inhibitors | 0.39% of 280,000 active; also: nearly all actives have a fitted effect of over 55% in size
Target sequence (P10636 561-689 P618L limits assumed): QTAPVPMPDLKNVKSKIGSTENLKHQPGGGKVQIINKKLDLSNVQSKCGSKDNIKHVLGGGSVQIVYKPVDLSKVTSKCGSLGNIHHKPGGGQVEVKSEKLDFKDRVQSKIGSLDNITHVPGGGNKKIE
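K18 P301L tau (15 uM unlabeled/0.24 uM Alexa 594-labeled, final) + compound + heparin 20 uM final; 100 mM NaOAc pH 7; 6 hr 37 C; ThT 30 uM final added, 1 hr RT; FP ex 555/em 632 nm.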
Tau fibril ThT – qHTS for Inhibitors of Tau Fibril Formation, Thioflavin T Binding | recombinant tau K18 P301L, heparin-induced fibrillization, ThT fluorescence | Potency, µM (top dose mostly 57.4 µM), for the others: top-dose activity, negative = inhibition, hits mostly inhibitors | 2.1% of 270,000 active; also: nearly all actives have a fitted effect of over 55% in size
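Tau K18 P301L fragment (15 uM unlabeled plus 0.24 uM Alexa 594-labeled) in 100 mM sodium acetate pH 7 with compound, fibrillization induced by 20 uM heparin for 6 hr at 37 C. Thioflavin T (30 uM) added, fluorescence read after 1 hr (ex 450, em 510 nm).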
KDM4E inh – qHTS Assay for Inhibitors of Human Jumonji Domain Containing 2E (JMJD2E). Lysine-specific demethylase 4E (Homo sapiens), B2RXH2. JMJD2E catalytic domain, FDH-coupled NADH fluorescence (FDH is formaldehyde dehydrogenase). Potency, µM (top dose mostly 57.1 µM), inactives show top-dose activity change, negative = inhibition, actives largely listed as inhibitors. 1.6% of 230,000 active; active = well fitted inhibition curve with a large enough effect, not every such curve was filed as active; inconclusive = small, poorly fitted or top-dose-only effect, or another doubt; inactive = no such curve, though single readings can be large or run the other way;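 also: 0% = wells with enzyme and -100% = buffer wells without enzyme; nearly all actives have a fitted effect of over 50% in size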
Target sequence (B2RXH2 1-337 limits assumed): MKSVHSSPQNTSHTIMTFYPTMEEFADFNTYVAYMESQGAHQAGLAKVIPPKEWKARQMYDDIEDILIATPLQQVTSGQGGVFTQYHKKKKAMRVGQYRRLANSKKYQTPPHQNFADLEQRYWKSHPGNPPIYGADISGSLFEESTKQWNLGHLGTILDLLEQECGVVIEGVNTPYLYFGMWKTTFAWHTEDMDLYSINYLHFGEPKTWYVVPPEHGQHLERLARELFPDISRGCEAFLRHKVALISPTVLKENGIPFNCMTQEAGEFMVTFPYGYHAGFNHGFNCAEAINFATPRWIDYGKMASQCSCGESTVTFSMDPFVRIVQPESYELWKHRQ
Tau fluor cs – Counterscreen qHTS for Inhibitors of Tau Fibril Formation, Fluorescence Polarization; 0.93% of 280,000 active; Potency, µM (series often up to 57.7 µM), for inactives: at the highest dose activity change, negative = decrease; tau K18 P301L Alexa594 fluorescence, heparin fibrillization; also: nearly all actives have a fitted effect of over 55% in size
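Human tau K18 P301L (15 uM unlabeled, 0.24 uM Alexa 594-labeled) in 100 mM sodium acetate pH 7 with 20 uM heparin, 6 hr at 37 C. ThT 30 uM added, 1 hr ambient; Alexa 594 FP and total fluorescence read at 555/632 nm.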
Active calls of the source: *; ? = inconclusive; . = no result shown; [ ] = remark or other dose. Shown are actives, neighbours in structure and some others; about 3.4% of the full set was active somewhere. Unless noted, calls follow the shape of the dose curve; as a rule, active = well fitted curve in the direction sought with a large enough effect; inconclusive = small, poorly fitted or top-dose-only effect, or another doubt; inactive = no such curve, though single readings can be large; an effect the other way counts as inactive or inconclusive. Unless noted, % is scaled to controls: 0 for no effect and ±100 for the full control effect; potency is read from the fitted curve at half-maximal effect.

SMILES	RGS12 GoLoco inh	Tau FP inhib	Tau fibril ThT	KDM4E inh	Tau fluor cs
O=C(N/N=C/c1ccncc1)C1CC1(c1ccccc1)c1ccccc1 (centres undefined)	-1%	-7%	?	-13%	?
CN1C(=O)CS/C1=N\NC(=O)COc1cccc2cccnc12	2%	-7%	10µM*	10%	12%[2.34 µM]
CCOc1cccc2sc(N3CCN(C(=O)c4ccc5c(c4)CCCC5)CC3)nc12	.	10%	?	.	-3%
C/C(=N\NC(=O)c1cccc(N/N=C(\C)c2ccco2)c1)c1ccco1	8%	15%	?	-5%	-28%
Cc1ccc(-c2nnc(SCc3ccccc3)o2)cc1	.	-8%	-10%	.	-9%
CCOC(=O)C1CCCN(c2nc3c(S(=O)(=O)c4ccc(C)c(C)c4)nnn3c3ccc(Cl)cc23)C1 (centres undefined)	.	-1%	2%	.	-11%
CCOC(=O)c1sc(NC(C)=O)cc1C	8%	-6%	-4%	6%	-2%
Cc1cc2nc(CS)[nH]c2cc1C	14%	-3%	32µM*	317%	-26%
CCC1CN(C(=O)N2CCC(C(=O)NCc3ccc(N(C)C)cc3)CC2)c2ccccc2O1 (centres undefined)	.	9%	-16%	.	-18%
COC(=O)c1[nH]c2cc(C)ccc2c1NC(=O)CN1CCCc2ccccc21	15%	?	?	-14%	?
Cc1sc(N)nc1-c1cccs1	5%	-5%	-13%	3%	-10%
CCn1c(SCC(=O)c2ccc(O)c(O)c2)nnc1-c1ccccc1OC	3%	2%	-7%	22µM*	-7%
CC1=NN(c2ccccc2)C(=O)/C1=C\c1sccc1C	-4%	-1%	?	?	-25%
CCc1ccccc1NC(=O)N(C)CCc1c(C)nn(C)c1C	.	3%	-6%	.	-16%
CSc1ccc(C2c3c(-c4ccccc4O)n[nH]c3C(=O)N2Cc2ccncc2)cc1 (centres undefined)	.	-2%	-10%	.	?
Cc1ccc(NCC(=O)c2ccc([N+](=O)[O-])cc2)cc1	4%	?	18µM*	-25%	?
O=C1C=CC2=C3c4cc(O)c(O)cc4C[C@]3(O)COC2=C1	0.25µM*	?	16µM*	13µM*	?
O=C(Nc1ccc(F)cc1F)N1CCCN(c2ccc([N+](=O)[O-])cn2)CC1	9%	-2%	-20%	-2%	-12%
O=C1C(Cl)=C(Nc2ccc(O)cc2)C(=O)c2ccccc21	-16%	3.5µM*	2µM*	-2%	2µM*[quencher]
CCOC(=O)c1cc[n+](CC(=O)c2ccc(F)cc2)cc1	-10%	-5%	-5%	32µM*	-4%
Cc1cc(C)nc(NS(=O)(=O)c2ccc(N)cc2)n1	-2%	7%	-4%	5%	-3%
CCOc1ccc(NC(=O)c2c(NCc3ccc(C)o3)sc3c2CCCCC3)cc1	.	?	22µM*	.	-23%
C/C(=N\NC(=O)c1ccc(O)cc1)c1ccc(N2CCOCC2)cc1	8%	-6%	?	14%	-3%
Oc1cc2c(cc1C(c1ccc(Br)cc1)N1CCCC1)OCO2 (centres undefined)	23%	-10%	22µM*	?	?
C=CCOc1c(Cl)cc(CNc2ccc(N(C)C)cc2)cc1OC	22µM*	0%	10%	3%	1%
COc1ccc(N2C(=O)/C(=C/c3cccs3)NC2=S)cc1	-14%	?	22µM*	0%	-25%
COc1cc2c3nnc(-c4ccccc4)c-3cn(Cc3ccccc3F)c2cc1OC	0%	3%	2%	3.5µM*	-4%
COc1ccc(N2C(=O)C(CC(=O)Nc3ccccc3)N(CCC3=CCCCC3)C2=O)cc1 (centres undefined)	.	-16%	5%	.	-23%
